Test results published in PubChem BioAssay AID1159580 (chemical genetic matrix, 2015).
Hit rate of the full screen: of about 5,500 compounds, about 2,000 (36%) were called active. Inconclusive results (about 18%) are left out. No stated cut-off is given here; in the data, active means normalized growth mostly below about 0.91 (no sharp cut-off); inconclusive means no clear call, values can overlap the other calls; inactive means mostly above about 0.92. The list shows a part of the results.

Test: chemical genetic growth profiling, strain panel (AID 1159580);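 further: tested at 20 µM; growth read once vehicle control cultures reached saturation at 30 °C; 1 = growth at the plate median or of vehicle wells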
Details: S. cerevisiae deletion strains, growth OD

Measured: normalized growth

CN1CC(=O)N2[C@H](c3ccc4c(c3)OCO4)c3[nH]c4ccccc4c3C[C@@H]2C1=O
inactive: locus YHR030C, strain SLT2, stronger effect = lower value 0.966 | locus YHR079C, strain IRE1, stronger effect = lower value 0.947 | locus YJL095W, strain BCK1, stronger effect = lower value 0.964 | locus YJR066W, strain TOR1, stronger effect = lower value 0.913 | locus YLR113W, strain HOG1, stronger effect = lower value 0.968 | locus YNL183C, strain NPR1, stronger effect = lower value 0.918 | locus YOR231W, strain MKK1, stronger effect = lower value 0.975 | locus YPL256C, strain CLN2, stronger effect = lower value 0.946

O=C(O)c1ccc2c(c1)OCO2
inactive: locus YAL021C, strain ccr4, stronger effect = lower value 1.01 | locus YAL026C, strain drs2, stronger effect = lower value 0.983 | locus YAL030W, strain snc1, stronger effect = lower value 1.01 | locus YBL061C, strain skt5, stronger effect = lower value 1 | locus YBR009C, strain hhf1, stronger effect = lower value 0.997 | locus YBR023C, strain chs3, stronger effect = lower value 1.01 | locus YBR171W, strain sec66, stronger effect = lower value 0.992 | locus YBR231C, strain swc5, stronger effect = lower value 1.01 | locus YBR279W, strain paf1, stronger effect = lower value 1.01 | locus YCL011C, strain gbp2, stronger effect = lower value 0.979 | locus YCL016C, strain dcc1, stronger effect = lower value 1.01 | locus YCL061C, strain MRC1, stronger effect = lower value 0.984 | locus YCL069W, strain vba3, stronger effect = lower value 0.984 | locus YCR088W, strain abp1, stronger effect = lower value 0.984 | locus YDL005C, strain med2, stronger effect = lower value 1.01 | locus YDL040C, strain nat1, stronger effect = lower value 1.01 | locus YDR001C, strain nth1, stronger effect = lower value 0.982 | locus YDR069C, strain doa4, stronger effect = lower value 1.02 | locus YDR137W, strain rgp1, stronger effect = lower value 1.01 | locus YDR159W, strain sac3, stronger effect = lower value 0.98 | locus YDR195W, strain ref2 1.02 | locus YDR297W, strain sur2, stronger effect = lower value 1.01 | locus YDR334W, strain swr1, stronger effect = lower value 0.994 | locus YDR335W, strain msn5, stronger effect = lower value 1.01 | locus YDR392W, strain spt3, stronger effect = lower value 0.979 | locus YEL003W, strain gim4, stronger effect = lower value 0.98 | locus YEL037C, strain rad23, stronger effect = lower value 0.987 | locus YEL061C, strain CIN8 (second series), stronger effect = lower value 0.988 | locus YER015W, strain faa2, stronger effect = lower value 0.997 | locus YER016W, strain bim1, stronger effect = lower value 1.01 | locus YER111C, strain swi4, stronger effect = lower value 0.978 | locus YER155C, strain BEM2 (second series), stronger effect = lower value 0.992 | locus YFR010W, strain ubp6, stronger effect = lower value 0.994 | locus YGL167C, strain pmr1, stronger effect = lower value 1.02 | locus YGL173C, strain kem1, stronger effect = lower value 1.01 | locus YGL227W, strain vid30, stronger effect = lower value 0.973 | locus YGL240W, strain doc1, stronger effect = lower value 0.998 | locus YGL253W, strain hxk2, stronger effect = lower value 1.01 | locus YHR013C, strain ard1, stronger effect = lower value 1.05 | locus YHR027C, strain rpn1, stronger effect = lower value 1.03 | locus YHR142W, strain chs7, stronger effect = lower value 1 | locus YJL092W, strain hpr5, stronger effect = lower value 0.985 | locus YJL095W, strain BCK1 (second series), stronger effect = lower value 1.02 | locus YJL115W, strain asf1, stronger effect = lower value 0.994 | locus YJL129C, strain trk1, stronger effect = lower value 0.998 | locus YJL154C, strain vps35, stronger effect = lower value 0.989 | locus YJL164C, strain tpk1, stronger effect = lower value 1 | locus YJL166W, strain qcr8, stronger effect = lower value 1.02 | locus YJL187C, strain SWE1, stronger effect = lower value 1.02 | locus YKL160W, strain elf1, stronger effect = lower value 1 | locus YKR026C, strain gcn3, stronger effect = lower value 0.983 | locus YKR091W, strain srl3, stronger effect = lower value 1.01 | locus YLL001W, strain dnm1, stronger effect = lower value 1.01 | locus YLL026W, stronger effect = lower value 1.01 | locus YLL041C, strain sdh2, stronger effect = lower value 1 | locus YLR027C, strain aat2, stronger effect = lower value 1 | locus YLR221C, strain rsa3, stronger effect = lower value 0.999 | locus YLR258W, strain gsy2, stronger effect = lower value 1 | locus YLR262C, strain YPT6 (second series), stronger effect = lower value 1.01 | locus YLR320W, strain mms22, stronger effect = lower value 1.03 | locus YLR342W, strain FKS1, stronger effect = lower value 1.05 | locus YLR357W, strain rsc2, stronger effect = lower value 1.09 | locus YLR370C, strain arc18, stronger effect = lower value 1.01 | locus YLR384C, strain iki3, stronger effect = lower value 1.01 | locus YML120C, strain ndi1, stronger effect = lower value 1.01 | locus YMR058W, strain fet3, stronger effect = lower value 0.997 | locus YMR125W, strain sto1, stronger effect = lower value 1.07 | locus YMR129W, stronger effect = lower value 1 | locus YMR205C, strain PFK2, stronger effect = lower value 1.01 | locus YMR231W, strain pep5, stronger effect = lower value 1.01 | locus YNL071W, strain lat1, stronger effect = lower value 1.01 | locus YNL209W, strain ssb2, stronger effect = lower value 1.01 | locus YNL248C, strain rpa49, stronger effect = lower value 1.02 | locus YNL322C, strain KRE1 (second series), stronger effect = lower value 0.991 | locus YNR049C, strain mso1, stronger effect = lower value 1.01 | locus YOR001W, strain rrp6, stronger effect = lower value 0.994 | locus YOR070C, strain gyp1, stronger effect = lower value 0.999 | locus YOR080W, strain dia2, stronger effect = lower value 1.01 | locus YOR083W, strain WHI5, stronger effect = lower value 1 | locus YOR106W, strain vam3, stronger effect = lower value 1 | locus YOR265W, strain rbl2, stronger effect = lower value 1 | locus YOR270C, strain vph1, stronger effect = lower value 1.05 | locus YOR290C, strain snf2, stronger effect = lower value 0.967 | locus YPL051W, strain arl3, stronger effect = lower value 1.01 | locus YPL078C, strain atp4, stronger effect = lower value 0.995 | locus YPL106C, strain sse1, stronger effect = lower value 1 | locus YPL240C, strain hsp82, stronger effect = lower value 1.01
